In the supplement of paper PMC4894684:
Where a name gives a salt, the structure may show the parent alone. ± gives the standard deviation of the averaged measurements.

Tested on: Toxoplasma gondii RH (in HFF)
Test: parasite growth relative to the screen mean (all compounds = 100%); higher = less inhibition of parasite growth
Settings: 5 µM; 72 h; oxygen 21 %
Method in brief: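 Values give growth relative to the screen mean. The screen mean (all compounds) is set at 100%, and two screens were averaged. Compounds at 5 µM final were placed on confluent human foreskin fibroblasts, which were infected within 2 h with RH β-Gal–GFP Toxoplasma (MOI 1:5) and kept 72 h at 21% O2 before a CPRG β-Gal readout against in-plate standard curves.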

Compound | parasite growth
Cc1nnc(-c2ccc3occ(-c4ccc([S+](C)[O-])cc4)c3c2)o1 (stereo not given) | 83.7 ± 4.5%
CCCCC[C@H](O)/C=C/[C@H]1[C@H](O)CC(=O)[C@@H]1CCCCCCC(=O)O [Alprostadil] | 140 ± 6%
COc1nc(C)nc(Cl)c1NC1=NCCN1 [Moxonidine hydrochloride] | 108 ± 27%
Cc1nc2sccn2c(=O)c1CCN1CCC(=C(c2ccccc2)c2ccc(F)cc2)CC1 | 106 ± 24%
O=C(O)COc1cccc(-c2ocnc2-c2nc(-c3ccccc3)c(-c3ccccc3)o2)c1 | 62.8 ± 28%
N#Cc1c(O)c2c(-c3ccc(-c4ccccc4O)cc3)csc2[nH]c1=O | 131 ± 14%
O=S1(=O)c2cccc3cccc(c23)N1CCCN1CCN(c2ccc(F)cc2)CC1 [Fananserin] | 130 ± 14%
COc1cc2c(cc1C(F)(F)F)N(C(=O)Nc1cc(F)cc(-c3cccnc3)c1)CC2 | 29.9 ± 3.3%
CCc1ccc2c(-c3cccc(Cl)c3)nc(=O)n(CC)c2n1 | 152 ± 17%
CC(/C=C/c1cccc(Oc2ccc(F)cc2)c1)N(O)C(N)=O (stereo not given) | 184 ± 12%
Cc1cc2nc3c(=O)[nH]c(=O)nc-3n(C)c2cc1C=O | 22.6 ± 1.9%
CC1=C(C(=O)OCCN(Cc2ccccc2)c2ccccc2)C(c2cccc([N+](=O)[O-])c2)C(P2(=O)OCC(C)(C)CO2)=C(C)N1 (stereo not given) [Efonidipine hydrochloride monoethanolate] | 58 ± 3.9%
CC(C)(C=O)Cc1cc(C(C)(C)C)c(O)c(C(C)(C)C)c1 | 199 ± 11%
O=C(NCCCCCCNC(=O)ON=C1CCCCC1)ON=C1CCCCC1 | 28.7 ± 2.9%
Cc1cc(C)c(S(=O)(=O)Nc2ccccc2C(F)(F)F)c(C)c1 | 145 ± 10%
CSc1cc2c(cc1C(F)(F)F)N(C(=O)Nc1cccnc1)CC2 | 122 ± 30%
N[C@@H](C(=O)O)c1ccc(O)c(C(=O)O)c1 [(R)-3-Carboxy-4-hydroxyphenylglycine] | 148 ± 15%
Nc1[nH]nc2nc3ccccc3nc12 | 142.8 ± 0.82%
CC1(C(=O)O)NCCc2cc(O)c(O)cc21 (stereo not given) [Salsolinol-1-carboxylic acid] | 104 ± 22%
CC(C)c1onc(-c2c(Cl)cccc2Cl)c1COc1ccc(/C=C/c2cccc(C(=O)O)c2)c(Cl)c1 | 95.6 ± 18%
Cc1nc2ccc(NC(=O)Nc3ccnc4cccnc34)cc2o1 | 88.83 ± 0.52%
COc1cc2ncnc(Nc3ccc(Oc4ccccc4)cc3)c2cc1OC | 110 ± 20%
CN(C)c1ccc(/C=C2/C(=O)Nc3ccccc32)cc1 | 124 ± 26%

Compound | parasite growth
Oc1cc(O)cc(/C=C/c2ccc(O)c(O)c2)c1 [Piceatannol] | 145 ± 42%
CCOC(=O)c1ncn2c1CN(C)C(=O)c1cc(F)ccc1-2 [Flumazenil] | 84.5 ± 15%
Oc1nc(-c2ccc(C(F)(F)F)cc2)nc2c1CSCC2 | 136 ± 21%
Brc1c(NC2=NCCN2)ccc2nccnc12 [UK 14,304 tartrate] | 101 ± 27%
CC[N+](CC)(CC)CC(=O)Nc1c(C)cccc1C [QX 314 chloride] | 133 ± 29%
Cc1cc(C)cc(C(=O)N(C)[C@H](Cc2ccc(-c3ccccc3)cc2)C(=O)N[C@@H](Cc2c[nH]c3ccccc23)C(=O)O)c1 | 146 ± 20%
N[C@@H](C(=O)O)c1ccc(C(=O)O)c(C(=O)O)c1 | 117 ± 7.7%
COc1cc(SC)ccc1C(=O)N1CCC(Cc2ccccc2)CC1 | 112 ± 5.8%
CS(=O)(=O)Nc1ccc([N+](=O)[O-])cc1Oc1ccccc1 [Nimesulide] | 98.5 ± 4.5%
CNCCC(Oc1ccc(C(F)(F)F)cc1)c1ccccc1 (stereo not given) [Fluoxetine hydrochloride] | 20.9 ± 8.2%
CCOC(=O)[C@@H](C)Oc1cccc2c(=O)n(CC(=O)Nc3ccc4c(c3)OCCO4)ccc12 | 118 ± 12%
CC[C@H](C)C(=O)O[C@H]1CCC=C2C=C[C@H](C)[C@H](CC[C@@H]3C[C@@H](O)CC(=O)O3)[C@H]21 [Mevastatin] | 109 ± 3.3%
OC(CN1CCC(Cc2ccc(F)cc2)CC1)c1ccc(Cl)cc1 (stereo not given) [Eliprodil] | 93.6 ± 21%
N[C@@H](Cc1cc(CP(=O)(O)O)cc(-c2ccccc2Cl)c1)C(=O)O | 122 ± 6.2%
CN1CCC(=C2c3ccccc3C=Cc3ccccc32)CC1 [Cyproheptadine hydrochloride] | 12.1 ± 16%
Cc1ccc(C(=O)Nc2ccc(S(=O)(=O)O)c3cc(S(=O)(=O)O)cc(S(=O)(=O)O)c23)cc1NC(=O)c1cccc(NC(=O)Nc2cccc(C(=O)Nc3cc(C(=O)Nc4ccc(S(=O)(=O)O)c5cc(S(=O)(=O)O)cc(S(=O)(=O)O)c45)ccc3C)c2)c1 [Suramin hexasodium salt] | 90 ± 22%
CCCCCCCCCCCCCCCC(=O)NCCO [Palmitoylethanolamide] | 64.8 ± 16%
CCN1CCCC1CNC(=O)c1cc(S(=O)(=O)CC)c(N)cc1OC (stereo not given) [Amisulpride] | 115 ± 14%
CCOC(=O)C1=C(C)NC(C)=C(C(=O)OC)C1c1cccc([N+](=O)[O-])c1 (stereo not given) [Nitrendipine] | 118 ± 5.5%
O=C(O)c1cc(O)c2ccc(Cl)cc2n1 [7-Chlorokynurenic acid] | 119 ± 9.9%
Brc1c(NC2=NCCN2)ccc2nccnc12 | 128 ± 24%
O=C1C(Cl)=C(NCCN2CCOCC2)C(=O)c2ncccc21 | 25.7 ± 24%
CCCCCCN(CCCCCC)C(=O)Cc1c(-c2ccc(Cl)cc2)[nH]c2ccc(Cl)cc12 | 175 ± 22%

Compound | parasite growth
C=CCn1c(=O)n([C@@H]2O[C@H](CO)[C@@H](O)[C@H]2O)c2nc(N)[nH]c(=O)c21 | 116 ± 8.2%
CCCCNC(=O)[C@@H]1Cc2ccccc2N1C(=O)[C@@H](N)CC [Butabindide oxalate] | 130 ± 7.7%
O=C1CC2(CCCC2)CC(=O)N1CCNCC1COc2ccccc2O1 (stereo not given) | 152 ± 13%
O=C(O)/C=C/c1ccc(Cn2ccnc2)cc1 [Ozagrel hydrochloride] | 119 ± 3.2%
OCc1cc(C(O)CNCCCCCCOCCCCc2ccccc2)ccc1O (stereo not given) [Salmeterol] | 14.4 ± 11%
CC(=O)OCCNC(=O)c1cccnc1 [N-[2-(Acetoxy)ethyl]-3-pyridinecarboxamide] | 117 ± 13%
CC(=O)NCC(=O)N[C@H](CCC(=O)O)C(=O)O [N-Acetylglycyl-D-glutamic acid] | 132 ± 22%
COc1ccc2c3c1O[C@H]1C[C@@H](O)C=C[C@@]31CCN(C)C2 [Galanthamine hydrobromide] | 138 ± 30%
c1nc(CC2CCNCC2)c[nH]1 [Immepip dihydrobromide] | 100.2 ± 0.4%
CN(C)CCCCSC(=N)N | 93.3 ± 15%
CC(C)Oc1cccc(-n2c(CCc3c[nH]c4ccc(Br)cc34)nc3ccccc3c2=O)c1 | 55.84 ± 0.023%
CCC(=O)OCN1C(=O)C=CC1=O | 124 ± 12%
O=c1[nH]ccc2c(S(=O)(=O)N3CCCNCC3)cccc12 [HA 1100 hydrochloride] | 122 ± 10%
O=C1NC(=O)c2cc(Nc3ccccc3)c(Nc3ccccc3)cc21 | 176 ± 43%
O=C(O)CCC/C=C\C[C@@H]1CO[C@H](C(F)(F)F)O[C@@H]1c1ccccc1O | 102 ± 25%
COc1ccc(NS(=O)(=O)c2ccc(I)cc2)cc1N1CCN(C)CC1 | 122 ± 17%
CC1c2ccccc2CN1CC1=NCCN1 (stereo not given) | 131 ± 4.2%
COC(=O)c1sccc1S(=O)(=O)Nc1ccc(Nc2ccccc2)cc1OC | 64 ± 25%
O=C1Cc2c([nH]c3ccc(Br)cc23)-c2ccccc2N1 [Kenpaullone] | 100 ± 12%
NC(C(=O)O)c1ccc(C(=O)O)c(C(=O)O)c1 (racemic) | 101 ± 31%
CC[C@@H]1Cn2c(c3nc(-c4ccccc4)nc-3n(C)c2=O)N1 | 96.8 ± 13%
CC[C@H](NC(=O)c1c(C)c(-c2ccccc2)nc2ccccc12)c1ccccc1 | 98.6 ± 3.1%
CCOC(=O)c1cnc2c(cnn2CC)c1NN=C(C)C [Etazolate hydrochloride] | 127 ± 21%

Compound | parasite growth
CC1(COc2ccc(CC3SC(=O)NC3=O)cc2)CCCCC1 (stereo not given) [Ciglitazone] | 100 ± 22%
COC(=O)C1=C(C)NC(C)=C([N+](=O)[O-])[C@H]1c1ccccc1C(F)(F)F | 153 ± 8.1%
COc1nccc(-c2c(-c3ccc(F)cc3)ncn2C2CCC(O)CC2)n1 (stereo not given) | < 0%
CCOC(=O)C1=C(N)Oc2ccc(Br)cc2C1C(C#N)C(=O)OCC (stereo not given) | 135 ± 2.5%
NC(C(=O)O)c1cc(O)cc(O)c1 (racemic) | 142 ± 15%
COc1ccccc1N1CCN(CCCCNC(=O)c2ccc(-c3ccc(C(C)=O)cc3)cc2)CC1 | 156 ± 28%
COc1ccc(CCCOC(Cn2ccnc2)c2ccc(OC)cc2)cc1 (stereo not given) | 95.6 ± 24%
c1cc2c(cc1C1CCCCC1)c1c3n2CCNC3CCC1 (stereo not given) [Tetrindole mesylate] | 13.2 ± 2.2%
N=C(CC(O)COc1ccccc1-c1ccccc1)N1CCCCC1 (stereo not given) | 95.8 ± 34%
Nc1nc(Nc2ccccc2)nc2c1ncn2[C@@H]1O[C@H](CO)[C@@H](O)[C@H]1O | 123 ± 7.1%
c1cc2c3c(c1)c1c(n3CCNC2)CCCC1 [WAY 629 hydrochloride] | 130 ± 4%
N[C@@H](CSS(=O)(=O)O)C(=O)O [S-Sulfo-L-cysteine sodium salt] | 101 ± 6.6%
O=C1NC(c2cccc([N+](=O)[O-])c2)=CCN1c1ccccc1O [Icilin] | 128 ± 36%
COc1cc(N)c(Cl)cc1C(=O)OCCCN1CCCCC1 | 109 ± 2.2%
CCN(CC)CCCCNc1ncc2cc(-c3c(Cl)cccc3Cl)c(NC(=O)NC(C)(C)C)nc2n1 | < 0%
N=C(N)NC(=O)c1nc(Cl)c(N)nc1N [Amiloride hydrochloride] | 102 ± 30%
COc1ccc2c(c1)c(CC(=O)O)c(C)n2C(=O)c1ccc(Cl)cc1 [Indomethacin] | 150 ± 30%
CCOCC(O)COc1ccc(NC(=O)CC[S+](C)C)cc1 (stereo not given) [Suplatast tosylate] | 75 ± 16%
Cc1ccc(/C(=C\CN2CCCC2)c2ccccn2)cc1 [trans-Triprolidine hydrochloride] | 96.7 ± 39%
Clc1ccccc1CNCC1CCC(CNCc2ccccc2Cl)CC1 (stereo not given) | 38.9 ± 23%
CC(CCCCC(=O)Nc1ccc(C(F)(F)F)cc1)NCCc1cnc[nH]1 (stereo not given) [HTMT dimaleate] | 95.1 ± 7.2%
